Results reported in PubChem BioAssay AID1347434 (National Center for Advancing Translational Sciences (NCATS), 2020).
The campaign covered roughly 1,200 compounds. About 30 (2%) were called active. Inconclusive results (about 23%) are left out. The call rests on the fitted dose curve; in most records, active means well fitted inhibition curve with a large enough effect; inconclusive means small, poorly fitted or top-dose-only effect; inactive means flat fitted curve, though single readings scatter. What follows is part of a selection rich in actives, with near analogues and random picks from the rest. Entries that show only a call come without a potency.

These molecules were tested against Single-stranded DNA cytosine deaminase (Homo sapiens) (UniProt Q9GZX7) (assay: Confirmatory qHTS assay for inhibitors of Activation Induced Cytidine Deaminase (AID): AID signals). Settings: recombinant AID, FRET deamination/UDG coupled fluorescence, 4 h; series mostly up to 115 µM.
Single-stranded DNA cytosine deaminase (Homo sapiens), sequence (Q9GZX7 whole entry, looked up): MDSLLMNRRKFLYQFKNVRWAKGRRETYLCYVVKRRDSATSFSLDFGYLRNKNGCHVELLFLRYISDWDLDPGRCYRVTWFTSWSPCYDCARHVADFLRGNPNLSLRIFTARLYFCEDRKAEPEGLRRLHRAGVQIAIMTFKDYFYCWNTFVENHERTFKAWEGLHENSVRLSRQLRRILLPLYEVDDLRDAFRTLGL
Method in brief: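 Read 1 (AID) was measured at 540 ex/590 em after a 30 min NaOH step. The reaction was AID (1 uM, 4/3x stock) with UDG, compound at final 7.32 nM - 114 uM for 10 min, then DJC20/DJC23 substrate for 4 hr at room temperature. A UDG read at 560/665 serves as counterscreen.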
Potency means the concentration at half of the fitted maximal effect.

Compound	Potency
COc1cc(/C=C(\C#N)C(=O)Nc2nnc(C(F)(F)F)s2)ccc1OCc1ccc(C(F)(F)F)cc1C(F)(F)F	31.6 µM (active)
CCc1nc(Nc2ccc(F)c(Cl)c2)c2c3c(sc2n1)CCCC3	inactive
Cc1ccc(C(=O)c2cn(Cc3cc(C)ccc3C)c3nc(C)ccc3c2=O)cc1	inactive
CCc1ccc(S(=O)(=O)c2cnc3ccc(OC)cc3c2N2CCCC(C)C2)cc1 (centres undefined)	inactive
FC(F)(F)c1cccc(N2CCN(Cc3nnc(-c4ccc5c(c4)OCO5)o3)CC2)c1	inactive
COc1ccc(N2CCN(C(=O)c3sc4nc5n(c(=O)c4c3C)CCC5)CC2)cc1	inactive
COc1ccc(-c2nc3c(c(SCC(=O)Nc4ccc(C(=O)O)cc4)n2)Cc2ccccc2O3)cc1	inactive
CCC(Sc1nc2c(sc3ccccc32)c(=O)n1CCc1ccc(OC)c(OC)c1)C(=O)N(CC)CC (centres undefined)	inactive
Cc1cccc(N2CCN(C(=O)Cn3ncc4c3-c3cc(C)ccc3OC4)CC2C)c1 (centres undefined)	inactive
C[N+](C)(CCCCCC[N+](C)(C)CCCN1C(=O)c2cccc3cccc(c23)C1=O)CCCN1C(=O)c2cccc3cccc(c23)C1=O	5.01 µM (active)
CC1=C(C(=O)NCc2cccc(Cl)c2)C2(CCCCCC2)OC1=O	inactive
Cc1oc(-c2cccc(Br)c2)nc1Cn1c(SCc2cccc(F)c2)nc2cccnc21	inactive
Cc1ccccc1Nc1c(-c2ccc(N3CCOCC3)cc2)nc2ccccn12	inactive
CCc1cnc2c(c1SCc1ccccc1C)c(=O)n(C)c(=O)n2C	inactive
COc1ccc(NC(=O)CSc2nc3nc(C)c(Cc4ccccc4)c(C)n3n2)cc1OC	inactive
Cc1ccc(Cc2c(C)nc3nc(SCC(=O)NC(C)c4ccccc4)nn3c2C)cc1 (centres undefined)	inactive
Cc1ccc(-c2nc(NC(=O)CSc3cc(C)c4ccccc4n3)ns2)cc1	28.2 µM (active)
CN(C)CCNc1ncnc2c1cnn2-c1cccc(Cl)c1	inactive
Cc1ccccc1OCc1nnc(SCc2cc(=O)c3ccc(C)c(C)c3[nH]2)n1C	inactive
Cc1ccc(C)c(N2CCN(C(=O)c3ccc4c(c3)N(Cc3ccc(F)cc3)C(=O)c3ccccc3S4=O)CC2)c1 (centres undefined)	inactive
CCCCCn1c(CCCNC(=O)c2cccc(C)c2)nc2ccccc21	inactive
Cc1ccc(C)c(Cn2c(=O)n(CC3CCC(C(=O)N4CCOCC4)CC3)c(=O)c3sccc32)c1 (centres undefined)	inactive
Cc1ccc(C)c(C(=O)N2CCC(c3nc4c(nnn4Cc4ccccc4)c(=O)[nH]3)CC2)c1	inactive

Compound	Potency
Cc1ccc(Cl)cc1NC(=O)C(C)n1nc(-c2ccccc2)ccc1=O (centres undefined)	inactive
Cc1ccc2c(c1)c(=O)c(C(=O)c1ccccc1)cn2Cc1ccccc1F	inactive
O=C(c1ccc(F)cc1)c1cn(Cc2ccccc2)c2cc3c(cc2c1=O)OCO3	inactive
Cc1ccc(-n2cnc3cc(C(=O)NCCC4=CCCCC4)ccc32)c(C)c1	inactive
CCOC(=O)C1CCN(c2nc3c(S(=O)(=O)c4ccccc4)nnn3c3ccsc23)CC1	inactive
N#C/C(=C\c1ccc(-c2ccccc2C(=O)O)o1)c1nc2ccccc2[nH]1	inactive
OCC1O[C@H]([S-])[C@H](O)[C@@H](O)[C@@H]1O.[Au+] (some centres undefined)	12.6 µM (active)
Fc1ccc(Cn2c(-c3cccc(Br)c3)nc3ccccc32)cc1	inactive
Cc1ccc(S(=O)(=O)N2CCCC2C(=O)Nc2ccc(Br)cc2)cc1 (centres undefined)	inactive
CCOC(=O)c1ccc(NC(=O)CC2Nc3cccc4cccc(c34)NC2=O)cc1 (centres undefined)	inactive
Cc1cccc(C(=O)Nc2sc3c(c2C(=O)O)CCCC3)c1	inactive
O=C(NCCc1ccc(Cl)cc1)c1ccc2c(c1)N(Cc1ccc(Cl)cc1)C(=O)CS2	inactive
COc1ccc(Nc2ncc(C(=O)Nc3cccc(OC)c3)c3ccccc23)cc1	inactive
Cc1cccc(-n2cnc3cc(C(=O)NCc4ccccc4Cl)ccc32)c1	inactive
Cc1ccc(Cl)cc1N1CCN(CCCNC(=O)c2ccc3nc(N4CCCCC4)sc3c2)CC1	inactive
CC(=O)c1ccc(NC(=O)C2CCN(c3nnc(C)c4c(C)n(-c5ccccc5)nc34)CC2)cc1	inactive
C=Cc1ccc(CSc2nc(-c3ccc(OC)cc3)nc3c2Cc2c(CO)cnc(C)c2O3)cc1	inactive
CCc1ccc(NS(=O)(=O)c2ccc3oc(=O)c4ncn(CC)c4c3c2)cc1	inactive
Cc1ccc(C)c(N2CCN(C(=O)c3cccn3-c3nnc(N4CCCCC4)s3)CC2)c1	inactive
Cc1cc2c(cc3c(SCc4ccc(Cl)cc4)nnc(C)n32)o1	inactive
CCc1ccc2c(c1)c(=O)c(S(=O)(=O)c1ccc(Cl)cc1)cn2CC	inactive
CCCOc1ccc(-c2nn(-c3ccccc3)cc2C2NC(=O)NC(C)=C2C(=O)OC(C)C)cc1 (centres undefined)	inactive
CCC1CCCCN1C(=O)CSc1nc2c([nH]c3ccccc32)c(=O)n1-c1cccc(OC)c1 (centres undefined)	inactive

Compound	Potency
COc1cccc(Nc2cc(-c3ccccc3)nc(C)n2)c1	inactive
CCOC(=O)C1=C(CN(CC)Cc2ccccc2)NC(=O)NC1c1ccc(Cl)cc1 (centres undefined)	inactive
O=C(CSC1=Nc2ccccc2N=C(c2ccc(F)cc2)C1)Nc1cccc(C(F)(F)F)c1	inactive
Cc1ccccc1C(=O)Nc1sc2c(c1C(=O)O)CCC(C(C)(C)C)C2 (centres undefined)	inactive
COc1ccc(-n2cc(-c3ccccc3)c3c(NC4CCCC4)ncnc32)cc1	inactive
CCc1ccc(OCC(=O)N(Cc2ccc(C(C)C)cc2)C2CCS(=O)(=O)C2)cc1 (centres undefined)	inactive
COc1ccc(C(=O)NCC(c2cccnc2)N2CCc3ccccc32)cc1 (centres undefined)	inactive
O=C(NCc1ccccc1Cl)c1ccc2c(O)c(S(=O)(=O)c3ccccc3)c(=O)[nH]c2c1	inactive
Cc1cccc(-c2nc(CCNC(=O)COc3ccccc3)cs2)c1	inactive
CCOc1ccc(CNCc2c(C(=O)O)n(Cc3ccccc3F)c3cc(OC)ccc23)cc1	inactive
Cc1nn2c(=O)cc(COC(=O)c3ccc(NC(=O)C4CCCCC4)cc3)nc2s1	inactive
CCCCN(CC)CCCNC(=O)c1cn(CC)c2ccc(S(=O)(=O)N3CCc4ccccc4C3)cc2c1=O	inactive
COc1ccc(C(=O)Nc2nc3n(n2)C(c2ccc(Cl)cc2)C=C(c2ccccc2)N3)cc1OC (centres undefined)	inactive
CCN(C(=O)CSc1nc(-c2ccccc2)no1)c1cccc(C)c1	inactive
Nc1c(S(=O)(=O)O)cc(Nc2ccc(Nc3nc(Cl)nc(Nc4ccc(S(=O)(=O)O)cc4)n3)c(S(=O)(=O)O)c2)c2c1C(=O)c1ccccc1C2=O	20 µM (active)
CC(=O)O[C@H]1C[C@@H]2CC[C@@H]3[C@H](CC[C@@]4(C)[C@H]3C[C@H]([N+]3(C)CCCCC3)[C@@H]4OC(C)=O)[C@@]2(C)C[C@@H]1[N+]1(C)CCCCC1	17.8 µM (active)
N#C/C(=C\c1ccc(-c2cc(Cl)ccc2Cl)o1)C(=O)Nc1cccc2ncccc12	inactive
Cc1ccc(-c2sc(C(=O)Nc3ccc(Br)cc3)cc2CC(=O)O)cc1	inactive
Cc1ccc(S(=O)(=O)Nc2nc3n(n2)C(c2ccccc2Cl)C=C(c2ccccc2)N3)cc1 (centres undefined)	inactive
Cc1c(C)n(C)c2ccc(C(=O)N3CCN(c4ccccc4)CC3)cc12	inactive
Cc1cc(C)c(NC(=O)CSc2ncc(S(=O)(=O)c3ccc(C(C)(C)C)cc3)c(=O)[nH]2)c(C)c1	inactive
COc1ccc(CC(=O)Nc2sc3c(c2C(=O)Nc2cccc(Cl)c2)CCCCC3)cc1	inactive
O=C(NCCn1cc(SCc2cccc(F)c2)c2ccccc21)c1cccc(C(F)(F)F)c1	inactive

Compound	Potency
CC1CCCN(C(=O)c2ccc(CSc3nc4ccncc4n3Cc3ccccc3)cc2)C1 (centres undefined)	inactive
Cc1ccc(CN(Cc2ccco2)C(=O)c2ccccc2Br)o1	inactive
Cc1ccc(Cl)cc1N1CCN(C(=O)c2ccc(C)c(-n3c(C)nc4cccnc43)c2)CC1	inactive
CCCCC1CCC(CCCC(C)CCC(=O)O)CC1 (centres undefined)	35.5 µM (active)
CC(C)c1ccc(NC(=O)c2ccc3c(O)c(S(=O)(=O)c4ccccc4)c(=O)[nH]c3c2)cc1	31.6 µM (active)
Cc1ccc(N(CC(=O)N2CCN(c3cc(C)ccc3C)CC2)S(=O)(=O)c2c(C)nn(C)c2C)cc1	inactive
COc1ccc(C(=O)c2sc3nc4c(c(C(F)(F)F)c3c2N)CN(C(C)=O)CC4)cc1OC	inactive
COc1ccc(OC)c(NC(=O)N2CC(C)Oc3ccc(C)cc32)c1 (centres undefined)	inactive
CCCN(CCC)CCCNC(=O)c1cc2c(-c3ccc(Cl)cc3)nn(C)c2s1	inactive
Cc1ccc2nc(Cl)c3cc(C(=O)N4CCCC(C)C4)sc3c2c1 (centres undefined)	inactive
CC(=O)Nc1ccc(S(=O)(=O)Nc2nc3n(n2)C(c2ccccc2)C=C(c2ccc(Cl)cc2)N3)cc1 (centres undefined)	39.8 µM (active)
O=C(NCCc1nc2ccccc2n1Cc1ccc(Cl)cc1Cl)c1ccco1	inactive
COc1ccccc1CNC(=O)c1cnn2c(C)c(Cc3ccc(F)cc3)c(C)nc12	inactive
Cn1c(SCc2ccc(F)cc2)nc2ccc(C(=O)NCc3ccc(F)cc3)cc21	inactive
CCc1nn(CCCC(=O)N2CCN(c3cc(Cl)ccc3C)CC2)c(=O)c2cc3occc3n12	inactive
Cc1ccc(C)c(N2CCN(C(=O)c3cc(S(=O)(=O)N4CCC(C)CC4)cn3C)CC2)c1	inactive
Cc1cc2c(cc3c(SCc4cccc(Cl)c4)nnc(C)n32)o1	inactive
CCN(CC)CCNC(=O)c1ccc2c(=O)n3nc(Nc4ccccc4)sc3nc2c1	inactive
CCOc1ccc(NC(=O)CN(C)S(=O)(=O)c2ccc3c(c2)c(=O)n(C)c(=O)n3C)cc1	inactive
CCOC(=O)C1=C(CN2CCN(c3ccccc3F)CC2)NC(=O)NC1c1ccc(Cl)cc1 (centres undefined)	inactive
